# Only a selection was taken, and the strongest signals are over-represented in it overall.
# B1: Neuropilin-2 (Homo sapiens), O60462 (protein)
# chain: MDMFPLTWVFLALYFSRHQVRGQPDPPCGGRLNSKDAGYITSPGYPQDYPSHQNCEWIVYAPEPNQKIVLNFNPHFEIEKHDCKYDFIEIRDGDSESADLLGKHCGNIAPPTIISSGSMLYIKFTSDYARQGAGFSLRYEIFKTGSEDCSKNFTSPNGTIESPGFPEKYPHNLDCTFTILAKPKMEIILQFLIFDLEHDPLQVGEGDCKYDWLDIWDGIPHVGPLIGKYCGTKTPSELRSSTGILSLTFHTDMAVAKDGFSARYYLVHQEPLENFQCNVPLGMESGRIANEQISASSTYSDGRWTPQQSRLHGDDNGWTPNLDSNKEYLQVDLRFLTMLTAIATQGAISRETQNGYYVKSYKLEVSTNGEDWMVYRHGKNHKVFQANNDATEVVLNKLHAPLLTRFVRIRPQTWHSGIALRLELFGCRVTDAPCSNMLGMLSGLIADSQISASSTQEYLWSPSAARLVSSRSGWFPRIPQAQPGEEWLQVDLGTPKTVKGVIIQGARGGDSITAVEARAFVRKFKVSYSLNGKDWEYIQDPRTQQPKLFEGNMHYDTPDIRRFDPIPAQYVRVYPERWSPAGIGMRLEVLGCDWTDSKPTVETLGPTVKSEETTTPYPTEEEATECGENCSFEDDKDLQLPSGFNCNFDFLEEPCGWMYDHAKWLRTTWASSSSPNDRTFPDDRNFLRLQSDSQREGQYARLISPPVHLPRSPVCMEFQYQATGGRGVALQVVREASQESKLLWVIREDQGGEWKHGRIILPSYDMEYQIVFEGVIGKGRSGEIAIDDIRISTDVPLENCMEPISAFAGENFKVDIPEIHEREGYEDEIDDEYEVDWSNSSSATSGSGAPSTDKEKSWLYTLDPILITIIAMSSLGVLLGATCAGLLLYCTCSYSGLSSRSCTTLENYNFELYDGLKHKVKMNHQKCCSEA
# Columns and labels:
# Test in all cases: glycan array binding signal (z-score within array); higher = stronger binding
# Settings in all cases: glycan notation: IUPAC condensed, linker removed
# [1] = biological target: Fuc(a1-2)Gal(b1-3)GalNAc(b1-3)Gal
# Outline: (§1)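 From the Consortium for Functional Glycomics database, 3228 arrays were curated, keeping only those whose protein sequence was available. Binding is given as a within-array Z-score averaged across arrays sharing a protein sequence and across linkers. Negative Z-scores can be read as non-binding.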
# [2] = biological target: Fuc(a1-2)Gal(b1-4)GlcNAc(b1-2)Man(a1-3)[Fuc(a1-2)Gal(b1-4)GlcNAc(b1-2)Man(a1-6)]Man(b1-4)GlcNAc(b1-4)GlcNAc
# Outline: as §1
# [3] = biological target: Fuc(a1-2)Gal(b1-4)[Fuc(a1-3)]GlcNAc
# Outline: as §1
# [4] = biological target: Fuc(a1-2)[GalNAc(a1-3)]Gal(b1-3)GlcNAc(b1-2)Man(a1-3)[Fuc(a1-2)[GalNAc(a1-3)]Gal(b1-3)GlcNAc(b1-2)Man(a1-6)]Man(b1-4)GlcNAc(b1-4)GlcNAc
# Outline: as §1
# [5] = biological target: Fuc(a1-2)[GalNAc(a1-3)]Gal(b1-4)Glc
# Outline: as §1
# [6] = biological target: Fuc(a1-3)[Gal(b1-4)]Glc6S
# Outline: as §1
# [7] = biological target: Fuc(a1-3)[Gal(b1-4)]GlcNAc(b1-4)Gal(b1-4)[Fuc(a1-3)]GlcNAc(b1-4)Gal(b1-4)[Fuc(a1-3)]GlcNAc
# Outline: as §1
# [8] = biological target: Fuc(a1-3)[Gal3S(b1-4)]Glc6S
# Outline: as §1
# [9] = biological target: Fuc(a1-3)[Gal3S(b1-4)]GlcNAc
# Outline: as §1
# [10] = biological target: Gal(b1-3)GalNAc(a1-3)[Fuc(a1-2)]Gal(b1-4)Glc
# Outline: as §1
# [11] = biological target: Gal(b1-3)[Fuc(a1-4)]GlcNAc
# Outline: as §1
# [12] = biological target: Gal(b1-3)[Fuc(a1-4)]GlcNAc(b1-2)Man(a1-3)[Gal(b1-3)[Fuc(a1-4)]GlcNAc(b1-2)Man(a1-6)]Man(b1-4)GlcNAc(b1-4)GlcNAc
# Outline: as §1
# [13] = biological target: Gal(b1-4)GlcNAc(b1-3)Gal(b1-3)GlcNAc
# Outline: as §1
# Gal3S4S(b1-4)GlcNAc = biological target: Gal3S4S(b1-4)GlcNAc
# Outline: as §1
# GalNAc(b1-4)GlcNAc = biological target: GalNAc(b1-4)GlcNAc
# Outline: as §1
# [14] = biological target: GlcNAc(a1-4)Gal(b1-3)GlcNAc
# Outline: as §1
# [15] = biological target: GlcNAc(a1-4)Gal(b1-4)GalNAc
# Outline: as §1
# [16] = biological target: GlcNAc(a1-4)Gal(b1-4)GlcNAc(b1-3)Gal(b1-4)Glc
# Outline: as §1
# [17] = biological target: GlcNAc(a1-4)Gal(b1-4)GlcNAc(b1-3)Gal(b1-4)[Fuc(a1-3)]GlcNAc(b1-3)Gal(b1-4)[Fuc(a1-3)]GlcNAc
# Outline: as §1
# GlcNAc(b1-4)GlcNAc = biological target: GlcNAc(b1-4)GlcNAc
# Outline: as §1
# [18] = biological target: Man(a1-2)Man(a1-2)Man(a1-6)[Man(a1-3)]Man
# Outline: as §1
# [19] = biological target: Man(a1-2)Man(a1-3)[Man(a1-2)Man(a1-6)]Man
# Outline: as §1
# [20] = biological target: Man(a1-2)Man(a1-3)[Man(a1-2)Man(a1-6)]Man(a1-6)[Man(a1-2)Man(a1-2)Man(a1-3)]Man
# Outline: as §1
# [21] = biological target: Neu5Ac(a2-3)Gal(b1-4)GlcNAc(b1-2)Man(a1-3)[Neu5Ac(a2-6)Gal(b1-4)GlcNAc(b1-2)Man(a1-6)]Man(b1-4)GlcNAc(b1-4)GlcNAc
# Outline: as §1
# [22] = biological target: Neu5Ac(a2-3)Gal(b1-4)GlcNAc(b1-6)[Neu5Ac(a2-3)Gal(b1-3)]GalNAc
# Outline: as §1
# [23] = biological target: Neu5Ac(a2-3)Gal(b1-4)[Fuc(a1-3)]GlcNAc(b1-3)Gal
# Outline: as §1
# [24] = biological target: Neu5Ac(a2-3)Gal(b1-4)[Fuc(a1-3)]GlcNAc(b1-3)Gal(b1-4)GlcNAc
# Outline: as §1
# [25] = biological target: Neu5Ac(a2-3)GalNAc(b1-4)GlcNAc
# Outline: as §1
# [26] = biological target: Neu5Ac(a2-3)[GalNAc(b1-4)]Gal(b1-4)Glc
# Outline: as §1
# Neu5Ac(a2-6)Gal(b1-4)Glc = biological target: Neu5Ac(a2-6)Gal(b1-4)Glc
# Outline: as §1
binder,measurement,setting,value
B1,glycan array binding signal (z-score),[1],1.26
same,glycan array binding signal (z-score),[2],3.21
same,glycan array binding signal (z-score),[3],0.117
same,glycan array binding signal (z-score),[4],-0.324
same,glycan array binding signal (z-score),[5],-0.637
same,glycan array binding signal (z-score),[6],0.81
same,glycan array binding signal (z-score),[7],-0.508
same,glycan array binding signal (z-score),[8],6.67
same,glycan array binding signal (z-score),[9],0.282
same,glycan array binding signal (z-score),[10],-0.835
same,glycan array binding signal (z-score),[11],0.255
same,glycan array binding signal (z-score),[12],5.64
same,glycan array binding signal (z-score),[13],-0.249
same,glycan array binding signal (z-score),Gal3S4S(b1-4)GlcNAc,-0.032
same,glycan array binding signal (z-score),GalNAc(b1-4)GlcNAc,-0.284
same,glycan array binding signal (z-score),[14],1.66
same,glycan array binding signal (z-score),[15],6.59
same,glycan array binding signal (z-score),[16],1.04
same,glycan array binding signal (z-score),[17],10.4
same,glycan array binding signal (z-score),GlcNAc(b1-4)GlcNAc,-0.129
same,glycan array binding signal (z-score),[18],-0.323
same,glycan array binding signal (z-score),[19],-0.496
same,glycan array binding signal (z-score),[20],-0.552
same,glycan array binding signal (z-score),[21],-0.501
same,glycan array binding signal (z-score),[22],-0.664
same,glycan array binding signal (z-score),[23],-0.587
same,glycan array binding signal (z-score),[24],3.79
same,glycan array binding signal (z-score),[25],0.369
same,glycan array binding signal (z-score),[26],-0.339
same,glycan array binding signal (z-score),Neu5Ac(a2-6)Gal(b1-4)Glc,0.038

# From the supplement of paper PMC8728848
